Results reported in PubChem BioAssay (Tox21).
Calls of active or inactive are those of the source. Calls come from the whole dose curve; as a rule, active = well fitted curve in the direction sought with a large enough effect in the repeat runs; inconclusive = weak or mixed curves; inactive = flat fitted curve, though single readings scatter.

Experiments:
[1] = qHTS assay to test for compound auto fluorescence at 535 nm (green) in HEK293 cells (AID 720680)
[2] = qHTS assay to test for compound auto fluorescence at 460 nm (blue) in HEK293 cell free culture (AID 720681)
In short: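 Compounds were added to cell-free DMEM with 10% FBS and fluorescence read directly. The blue channel used 405 nm excitation and 460 nm emission, with triamterene as the reference fluorophore.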

[3] = qHTS assay to test for compound auto fluorescence at 535 nm (green) in HEK293 cell free culture (AID 720682)
In short: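 Using fluorescein as calibrant, autofluorescence was quantified at 485/535 nm in cell-free DMEM containing 10% FBS after pintool addition of compound or vehicle.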

[4] = qHTS assay to test for compound auto fluorescence at 590 nm (red) in HEK293 cell free culture (AID 720683)
In short: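 Cell-free wells of DMEM with 10% FBS received compound, and intrinsic fluorescence was read at excitation/emission 540/590 nm. Values expressed as equivalence to Rose Bengal sodium.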

[5] = qHTS assay to test for compound auto fluorescence at 590 nm (red) in HepG2 cell free culture (AID 720684)
In short: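 Compound was pinned into wells holding MEM with 10% FBS and no cells, and red fluorescence was read at Ex/Em 540/590 nm. Signal is expressed as auto fluorescence equivalency relative to Rose Bengal sodium.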

[6] = qHTS assay to test for compound auto fluorescence at 460 nm (blue) in HepG2 cell free culture (AID 720685)
In short: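 Compound (23 nL) or DMSO pinned into cell-free MEM with 10% FBS; blue fluorescence read at 405/460 nm excitation/emission, expressed as auto-fluorescence equivalency to triamterene.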

[7] = qHTS assay to test for compound auto fluorescence at 535 nm (green) in HepG2 cell free culture (AID 720686)
[8] = qHTS assay to test for compound auto fluorescence at 460 nm (blue) in HepG2 cells (AID 720687)
In short: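 HepG2 cells in MEM with 10% FBS, attached overnight at 37 C, were exposed to compound or DMSO for 1 hr at 37 C, 5% CO2. Blue fluorescence was read at 405/460 nm, with triamterene as reference fluorophore.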
% is set by controls: 0 for no effect and ±100 for the full control effect.

C=C(C)C(=O)OC(C)C
inactive: outcome [1] | Potency [2] | outcome [3] | outcome [4] | outcome [5] | Potency [6] | outcome [7] | Potency [8]

CC[C@]12CCCN3CCc4c(n(c5ccccc45)C(=O)C1)[C@@H]32
inactive: fluorescence, % of fluorescein [1] 0.0475% [at 18.6 µM] | fluorescence, % of fluorescent control [2] -0.0431% [at 18.6 µM] | activity change [3] 0.026% [at 18.6 µM] | fluorescence, % of fluorescent control [4] -0.702% [at 18.6 µM] | fluorescence, % of Rose Bengal [5] 0.0021% [at 18.6 µM] | fluorescence, % of fluorescent control [6] 0.043% [at 18.6 µM] | fluorescence, % of fluorescein control [7] -0.019% [at 18.6 µM]

Cc1cc(C)c(S(=O)(=O)O)cc1N=Nc1cc(S(=O)(=O)O)c2ccccc2c1O
inactive: outcome [1] | Potency [2] | outcome [3] | outcome [4] | outcome [5] | Potency [6] | outcome [7] | Potency [8]

CCCOc1ccc2nc(NC(=O)OC)[nH]c2c1
inactive: outcome [1] | Potency [2] | outcome [3] | outcome [4] | outcome [5] | Potency [6] | outcome [7] | Potency [8]

CCC(C)N(C)C(=O)c1cc2ccccc2c(-c2ccccc2Cl)n1 (stereo not given)
inactive: outcome [1] | Potency [2] | outcome [3] | outcome [4] | outcome [5] | Potency [6] | outcome [7] | Potency [8]

CN(C)CC[C@@H](c1ccc(Br)cc1)c1ccccn1
inactive: outcome [1] | Potency [2] | outcome [3] | outcome [4] | outcome [5] | Potency [6] | outcome [7] | Potency [8]

C[C@H](CCC(=O)O)[C@H]1CC[C@H]2[C@@H]3[C@H](O)C[C@@H]4C[C@H](O)CC[C@]4(C)[C@H]3CC[C@]12C
inactive: outcome [1] | Potency [2] | outcome [3] | outcome [4] | outcome [5] | Potency [6] | outcome [7] | Potency [8]

O=C(NS(=O)(=O)/C=C/c1cccs1)c1ccc(F)cc1Br
inactive: outcome [1] | Potency [2] | outcome [3] | outcome [4] | outcome [5] | Potency [6] | outcome [7] | Potency [8]

C=CC[N+]1([C@H]2C[C@H]3[C@@H]4CC[C@H]5C[C@H](OC(C)=O)[C@@H](N6CCCCC6)C[C@]5(C)[C@H]4CC[C@]3(C)[C@H]2OC(=O)CC)CCCCC1
inactive: outcome [1] | Potency [2] | outcome [3] | outcome [4] | outcome [5] | Potency [6] | outcome [7]

CC(=O)Nc1ccc(/C=N/NC(N)=S)cc1
inactive: outcome [1] | Potency [2] | outcome [3] | outcome [4] | outcome [5] | Potency [6] | outcome [7]

CCOc1nc2cccc(C(=O)O)c2n1Cc1ccc(-c2ccccc2-c2nn[nH]n2)cc1
inactive: outcome [1] | Potency [2] | outcome [3] | outcome [4] | outcome [5] | Potency [6] | outcome [7] | Potency [8]

CCN(CC)C(C)=O
inactive: outcome [1] | Potency [2] | outcome [3] | outcome [4] | outcome [5] | Potency [6] | outcome [7] | Potency [8]

CCCCCCCCCC(=O)OCC
inactive: outcome [1] | Potency [2] | outcome [3] | outcome [4] | outcome [5] | Potency [6] | outcome [7] | Potency [8]

O=C(c1ccccc1)c1ccc2n1CCC2C(=O)O (stereo not given)
inactive: outcome [1] | Potency [2] | outcome [3] | outcome [4] | outcome [5] | Potency [6] | outcome [7]

CC(=O)O[C@H]1C[C@@H]2CC[C@@H]3[C@H](CC[C@@]4(C)[C@H]3C[C@H]([N+]3(C)CCCCC3)[C@@H]4OC(C)=O)[C@@]2(C)C[C@@H]1N1CCCCC1
inactive: outcome [1] | Potency [2] | outcome [3] | outcome [4] | outcome [5] | Potency [6] | outcome [7] | Potency [8]

CCCCCc1ccc(N)cc1
inactive: outcome [1] | Potency [2] | outcome [3] | outcome [4] | outcome [5] | Potency [6] | outcome [7] | Potency [8]

CC(C)CCCCCCOC(=O)c1ccc(C(=O)OCCCCCCC(C)C)c(C(=O)OCCCCCCC(C)C)c1
inactive: outcome [1] | Potency [2] | outcome [3] | outcome [4] | outcome [5] | Potency [6] | outcome [7] | Potency [8]

Cc1ccc(C(=O)C(C)CN2CCCCC2)cc1 (stereo not given)
inactive: outcome [1] | Potency [2] | outcome [3] | outcome [4] | outcome [5] | Potency [6] | outcome [7] | Potency [8]

CCC(=O)OC(C)(C)C1CC=C(C)CC1 (stereo not given)
inactive: outcome [1] | Potency [2] | outcome [3] | outcome [4] | outcome [5] | Potency [6] | outcome [7] | Potency [8]

O=S1(=O)N=C(O)c2ccccc21
inactive: outcome [1] | Potency [2] | outcome [3] | outcome [4] | outcome [5] | Potency [6] | outcome [7] | Potency [8]

Cl/C(=C\n1cncn1)c1ccc(Cl)cc1Cl
inactive: outcome [1] | Potency [2] | outcome [3] | outcome [4] | outcome [5] | Potency [6] | outcome [7] | Potency [8]

CCCCCCOC(=O)CCC
inactive: outcome [1] | Potency [2] | outcome [3] | outcome [4] | outcome [5] | Potency [6] | outcome [7] | Potency [8]

O=C(O)C(c1ccc(Cl)cc1)c1ccc(Cl)cc1
inactive: outcome [1] | Potency [2] | outcome [3] | outcome [4] | outcome [5] | Potency [6] | outcome [7] | Potency [8]

SC1CCCC1
inactive: outcome [1] | Potency [2] | outcome [3] | outcome [4] | outcome [5] | Potency [6] | outcome [7] | Potency [8]

C=C(C)C(=O)OCCN(C)C
inactive: outcome [1] | Potency [2] | outcome [3] | outcome [4] | outcome [5] | Potency [6] | outcome [7] | Potency [8]

CCOc1ccc2[nH]cc(C(=O)NCc3ccccc3)c(=O)c2n1
inactive: outcome [1] | Potency [2] | outcome [3] | outcome [4] | outcome [5] | Potency [6] | outcome [7]

Cc1ccccc1N=Nc1ccc(N=Nc2c(O)ccc3ccccc23)c(C)c1
inactive: outcome [1] | Potency [2] | outcome [3] | outcome [4] | outcome [5] | Potency [6] | outcome [7]
